Laboratory results taken from PubChem BioAssay AID1981 (Southern Research Specialized Biocontainment Screening …, 2009).
About 480 (22%) of roughly 2,200 compounds were called active. The rule behind the calls is not given here. Only a sample is shown. Results with a measured potency or affinity are listed apart.

Assay: S. Typhimurium GFP fluorescence modified counterscreen for PhoP regulon inhibitor project dose response (AID 1981);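 note: 0% = induced DMSO wells and 100% = uninduced wells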
Settings: 4 h; series mostly up to 150 µM; inhibition: at the top concentration

| SMILES | inhibition |
| --- | --- |
| C=CCOc1ccc(/C=N/NC(=O)CN(c2cc(Cl)ccc2OC)S(=O)(=O)c2ccc(C)c([N+](=O)[O-])c2)cc1 | -3.87% (inactive) |
| CN(CC(=O)Nc1ccc(C#N)cc1)Cc1ccc(Cl)cc1 | -10.4% (inactive) |
| O=C(CSc1ccc(Cl)cc1)Nc1ccccc1N1CCN(C(=O)c2ccc(Cl)cc2)CC1 | 0.39% (inactive) |
| Cc1nc(C(=O)Nc2ccc(Cl)cc2)nn1-c1ccc([N+](=O)[O-])cc1 | -9.42% (inactive) |
| OC1(c2ccc3ccccc3c2)CCN(Cc2ccccc2)C1 (centres undefined) | 6.84% (inactive) |
| NNC(=O)c1cc2ccccc2cc1O | 22.8% (inactive) |
| NC(=NCCc1c[nH]c2ccccc12)NC(=O)c1ccc(F)cc1 | -0.38% (inactive) |
| C=CCSc1ncnc2sc(C)c(C)c12 | -7.55% (inactive) |
| Cc1cc2cc(CCNC(=O)c3cccs3)c(=O)[nH]c2cc1C | -4.98% (inactive) |
| CCOC(=O)c1cnc2ccc(OC)cc2c1Nc1ccc2c(c1)OCCO2 | -11.6% (inactive) |
| COc1cccc(Cn2cnc3c(NS(=O)(=O)c4cccc(Cl)c4Cl)c(C)c(C)cc32)c1 | 5.67% (inactive) |
| Cc1cc(Oc2ccc(-c3nnc(-c4ccccc4)o3)cc2[N+](=O)[O-])ccc1Cl | -8.24% (inactive) |
| O=c1[nH]c(CSc2nnc(NCCCN3CCOCC3)s2)nc2cc(Cl)ccc12 | -9% (inactive) |
| O=C(Nc1ccc(O)cc1)c1cc2n(n1)C(C(F)(F)F)CC(c1ccco1)N2 (centres undefined) | -4.44% (inactive) |
| CCOc1cc(C2Nc3cccc4cccc(c34)N2)ccc1O | 1.35% (inactive) |
| OC(COc1ccc2c(c1)CCC2)Cn1cnc2ccccc21 (centres undefined) | -11.3% (inactive) |
| O=C1CC(SCc2nc3ccccc3[nH]2)C(=O)N1c1ccc(Cl)cc1 (centres undefined) | -5.15% (inactive) |
| Cc1c(Cl)cccc1NC(=O)CSc1ncnc2c1cnn2CCc1ccccc1 | -3.55% (inactive) |
| Cc1ccc(S(=O)(=O)N2CCC(C(N)=O)CC2)c(C)c1C | -25.7% (inactive) |
| O=C1C2=C(NC(=S)NC2c2ccc(Cl)cc2)NC(c2ccc(Cl)cc2)N1c1ccc(Cl)cc1 (centres undefined) | -2.67% (inactive) |
| Cc1nc(-c2ccccc2)cc(=O)[nH]1 | -14.2% (inactive) |
| CC(=O)C1=C(C)Nc2ncnn2C1c1ccccc1OCc1ccccc1 (centres undefined) | -7.39% (inactive) |
| O=C(Nc1ccc2c(c1)OCO2)c1cnn2cccnc12 | -0.91% (inactive) |
| CC(O)CNCCNCc1c(OCc2ccccc2)ccc2ccccc12 (centres undefined) | -9.96% (inactive) |
| OCCN(Cc1ccccc1)Cc1ccc(Cl)cc1 | 3% (inactive) |

| SMILES | inhibition |
| --- | --- |
| N#CC1=C(N)Oc2c(O)cc3ccccc3c2C1c1ccsc1 (centres undefined) | -1.53% (inactive) |
| COc1ccc(Nc2ccc3c(c2)=NC2(CCCCC2)[N+]=3[O-])cc1 | -15.4% (inactive) |
| COc1ccc(Nc2sc(C(=O)Nc3cccc(Cl)c3)c(N)c2C(=O)Nc2ccccc2OC)cc1 | 35.8% (inactive) |
| COc1ccc(OCCSc2nnc(-c3ccc(OC)cc3)n2N)cc1 | 4.18% (inactive) |
| O=C(CC(NS(=O)(=O)c1ccc(Cl)cc1)c1ccco1)N1CCc2ccccc21 (centres undefined) | 8.18% (inactive) |
| Cc1cc(-c2nnc(-c3ccccc3)c(-c3ccccc3)n2)c(C)o1 | 24.3% (inactive) |
| CO/N=C\CC(=O)Nc1ccc(F)cc1 | -6.1% (inactive) |
| Cc1ccc(NC(=S)NCc2cccnc2)cc1 | 3.19% (inactive) |
| Oc1ccc(/C=N/NC(=S)Nc2cccnc2)c(O)c1 | 39.1% (inactive) |
| COc1cccc(NC(=O)NCCCN2CCN(c3ccc(F)cc3)CC2)c1 | -1.75% (inactive) |
| Cc1ccc(-n2c(C)cc(-c3csc(N)n3)c2C)cc1 | -31% (inactive) |
| CCOc1ccc(CSC(=N)N)cc1[N+](=O)[O-] | 12.9% (inactive) |
| CCOc1ccc(C(=O)Nc2ccccc2CC)cc1[N+](=O)[O-] | -2.2% (inactive) |
| CCOc1ccc(C(=O)NC(=S)Nc2ccc(N3CCCCC3)cc2)cc1[N+](=O)[O-] | 4.6% (inactive) |
| CC(C)NC(=O)/C(=N\O)c1ccccc1 | -9.11% (inactive) |
| Cc1ccc(Oc2nnc(-c3ccccc3)c3ccccc23)cc1 | 1.47% (inactive) |
| CCn1c(SCC(=O)N2CCCCC2)nc(O)cc1=O | -21.6% (inactive) |
| Cc1ccc(Nc2cc(=O)[nH]c(=O)[nH]2)c(C)c1 | 13.7% (inactive) |
| CCn1c2ccccc2c2cc(C3N=C(N)Nc4nc5ccccc5n43)ccc21 (centres undefined) | 10.1% (inactive) |
| CCn1cc(C(=O)O)c(=O)c2cc(OC)ccc21 | 11.1% (inactive) |
| COc1ccc(Oc2coc3cc(OC(=O)c4cccs4)ccc3c2=O)cc1 | 6.15% (inactive) |
| CCOC(=O)c1ccc(NC(=O)Nc2cc(C)on2)cc1 | -17.7% (inactive) |
| COC(=O)C1C(=O)C=C(N2CCOCC2)CC1(C)C (centres undefined) | -4.96% (inactive) |
| O=C(CNC(=O)OCc1ccccc1)NCC(=O)N1CCCC1C(=O)OCc1ccccc1 (centres undefined) | -7.85% (inactive) |
| COc1ccc(C2=C(Nc3ccc(C)cc3)c3ccccc3C2=O)cc1 | -11% (inactive) |

| SMILES | inhibition |
| --- | --- |
| O=c1c(Cl)c(Cl)cnn1Cc1ccccc1Cl | -13.2% (inactive) |
| N=c1sccn1CC(=O)Nc1ccccc1Oc1ccccc1 | 0.14% (inactive) |
| CC(=O)N1CCC(N(CCN2CCOCC2)C(=S)Nc2cccc(C)c2C)CC1 | -5.55% (inactive) |
| CCCNC(=O)COC(=O)CCC(=O)c1ccc(F)cc1 | -6.56% (inactive) |
| NC(=NCc1ccc2c(c1)OCO2)NC(=O)c1ccccc1 | 19.6% (inactive) |
| O=C(CN1CCCCC1)Nc1cccc2c1OCO2 | -3.16% (inactive) |
| O=C(Nc1ccc2oc(-c3ccc(Cl)c(Cl)c3)nc2c1)c1ncn[nH]1 | -19.4% (inactive) |
| CCOC(=O)C1=C(C)Nc2nc3ccccc3n2C1c1cccs1 (centres undefined) | -8.32% (inactive) |
| COc1ccc(-c2nc3ccccc3c(=O)n2-c2nccs2)cc1 | -6.63% (inactive) |
| Brc1cccc(CNc2nc3ccccc3n2CCN2CCCCC2)c1 | -11.9% (inactive) |
| CC(=O)N1C(=O)C2(C(C#N)=C(N)Oc3c2c(C)nn3-c2ccccc2)c2ccccc21 (centres undefined) | 6.5% (inactive) |
| CCCCn1cnc2c(cnn2-c2ccc(F)cc2)c1=O | 0.9% (inactive) |
| CC(NC(=O)C1(C)CC1(Br)Br)C(C)(C)C (centres undefined) | -18% (inactive) |
| Cc1ccc(C(=O)NNc2c3ccccc3nc3ccccc23)cc1 | 7.58% (inactive) |
| Cc1ccc(C(=O)C(OC(=O)COc2ccccc2C)c2ccccc2)cc1 (centres undefined) | -5.2% (inactive) |
| O=C(NCCc1ccccc1)c1ccc2nc(-c3ccco3)c(-c3ccco3)nc2c1 | -41.8% (inactive) |
| C=CCOc1ccccc1CNCCCN1CCOCC1 | 2.89% (inactive) |
| O=c1[nH]c(NCc2ccco2)nnc1Cc1ccccc1Cl | 1.24% (inactive) |
| O=C(NNc1c2ccccc2nc2ccccc12)c1cccc(O)c1 | 17.3% (inactive) |
| Nc1cc(N)cc(-c2nc3ccccc3[nH]2)c1 | -19% (inactive) |
| COc1ccc(S(=O)(=O)n2nc(OC(=O)c3cccs3)cc2N)cc1 | 1.62% (inactive) |
| CC(=O)C1=C(C)NC(SCSc2ccccc2)=C(C#N)C1c1cccnc1 (centres undefined) | -17.3% (inactive) |
| COC(=O)CCC(=O)Nc1ccc(Cl)c(Cl)c1 | 12.8% (inactive) |
| S=C(Nc1ccc(Cl)c(Cl)c1)N1CCOCC1 | 4.16% (inactive) |
